We go through 29 compounds from PubChem BioAssay (NCATS).

Where “and” joins values, the source holds several entries; their conditions need not be identical. Identical values can stand only once. Inconclusive results are not listed. A number with no mark means an inactive call. Calls of active or inactive are those of the source. Unless noted, calls follow the shape of the dose curve; as a rule, active = well fitted curve in the direction sought with a large enough effect; inconclusive = small, poorly fitted or top-dose-only effect, or another doubt; inactive = no such curve, though single readings can be large; an effect the other way counts as inactive or inconclusive.

Test [1] in a line: Confirmatory qHTS for small molecule stabilizers of the endoplasmic reticulum resident proteome: Secreted ER Calcium Modulated Protein (SERCaMP) assay (AID 1508628). Also: nearly all actives have a fitted effect of over 40% in size. Also: potency is read from the fitted curve at half-maximal effect. The essentials: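 We seeded SH-SY5Y-GLuc-SERCaMP cells, added compounds (three concentrations in the primary run, eleven up to 76.6 uM in confirmation), incubated 16 h, depleted ER calcium with thapsigargin, and read luciferase 4 h later.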
For orientation: In qHTS, concentration-response curves come from the screen itself.

Test [2] is described as follows: Cell Viability qHTS for small molecule stabilizers of the endoplasmic reticulum resident proteome (AID 1508629).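 Also: compound exposure about 46 h in total before the viability read.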 Also: potency is read from the fitted curve at half-maximal effect.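 As to max response: human SH-SY5Y neuroblastoma cells carrying the GLuc-SERCaMP reporter; % is scaled to controls: 0 for no effect and ±100 for the full control effect.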 As to conditions: cell viability counter-screen, 100 nM thapsigargin for final 4 h.
Test [3] is described as follows: A High-Content qHTS Against Drug Library for the Identification of Small Molecules that Inhibit DYT1 Early Onset Primary Dystonia-Associated Cell Pathology (AID 1645839; calls by dose curve; also: series mostly up to about 46 µM). The essentials: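 Flp-In T-REx 293 cells with tetracycline-inducible EGFP-delE hTOR1A (WT EGFP-hTOR1A as reference), 800 cells/well; compound added with tetracycline, 48 h at 37 C. Fixed, permeabilized cells imaged; %pathology (punctate TorsinA) primary, cell count counterscreen.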

The target in test [4] is Cytochrome P450 2D6 (Homo sapiens) (UniProt P10635). As to the kind of experiment: Cytochrome P450 family 2 subfamily D member 6 (CYP2D6) small molecule antagonists: luciferase biochemical (cell-free) qHTS assay (AID 1645840; active = well fitted curve in the direction sought with a large enough effect in the repeat runs; an effect the other way counts as inactive or inconclusive; also: nearly all actives have a fitted effect of over 55% in size; also: potency is read from the fitted curve at half-maximal effect). In a few lines: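 P450-Glo luminescent screen: recombinant CYP2D6 enzyme–proluciferin substrate mix preincubated with compound 10 min at room temperature, then NADPH regeneration added for 1 h at room temperature. Detection reagent added for 20 min; luciferin light read as relative luminescence units.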
Sequence of Cytochrome P450 2D6 (Homo sapiens) (P10635 whole entry, looked up): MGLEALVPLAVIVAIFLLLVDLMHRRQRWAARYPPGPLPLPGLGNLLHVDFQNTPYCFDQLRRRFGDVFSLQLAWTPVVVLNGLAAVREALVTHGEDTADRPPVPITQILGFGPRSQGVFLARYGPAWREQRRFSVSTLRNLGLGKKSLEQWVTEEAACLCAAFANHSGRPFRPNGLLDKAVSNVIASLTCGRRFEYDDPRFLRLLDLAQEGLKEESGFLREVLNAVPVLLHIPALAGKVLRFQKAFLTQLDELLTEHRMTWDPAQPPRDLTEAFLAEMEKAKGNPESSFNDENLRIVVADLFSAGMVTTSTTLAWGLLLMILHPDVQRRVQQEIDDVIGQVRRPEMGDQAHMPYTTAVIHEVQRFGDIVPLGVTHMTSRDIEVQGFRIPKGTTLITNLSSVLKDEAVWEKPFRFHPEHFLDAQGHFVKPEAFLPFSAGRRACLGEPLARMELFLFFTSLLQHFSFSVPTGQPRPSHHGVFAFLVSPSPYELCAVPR

Test [5] addresses Cytochrome P450 2C9 (Homo sapiens) (UniProt P11712). The test can be described thus: Cytochrome P450 family 2 subfamily C member 9 (CYP2C9) small molecule antagonists: luciferase biochemical (cell-free) qHTS assay (AID 1645842; active = well fitted curve in the direction sought with a large enough effect in the repeat runs; an effect the other way counts as inactive or inconclusive; also: nearly all actives have a fitted effect of over 55% in size; also: potency is read from the fitted curve at half-maximal effect). The essentials: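 Luminescence, after 20 min with luciferin detection reagent, reflected CYP2C9 turnover during a 1 h NADPH-driven reaction at 37C. Enzyme-substrate mix contained 0.4% bovine serum albumin and was preincubated with compound 10 min at room temperature.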

Test [6] can be described thus: Primary qHTS for inhibitors of nuclear receptor binding SET domain protein 2 (NSD2) in an isogenic RCH-ACV NSD2 p.E1099K mutant (9B) (AID 1645876). Also: nearly all actives have a fitted effect of over 70% in size. Also: potency is read from the fitted curve at half-maximal effect.
The nature of test [7]: Primary qHTS for small molecule stabilizers of the endoplasmic reticulum resident proteome: Secreted ER Calcium Modulated Protein (SERCaMP) assay (AID 1508630). Also: potency is read from the fitted curve at half-maximal effect. In a few lines:
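GLuc-SERCaMP-expressing SH-SY5Y cells, pretreated 16 h with compound, are challenged with thapsigargin to empty ER calcium stores; after 4 h, coelenterazine is added directly to the medium and luminescence is imaged.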

Test [8] can be described thus: Primary qHTS for inhibitors of nuclear receptor binding SET domain protein 2 (NSD2) in an RCH-ACV wild type WT cells (2C) (AID 1645877). Also: nearly all actives have a fitted effect of over 70% in size. Also: potency is read from the fitted curve at half-maximal effect.
The target in test [9] is Rap guanine nucleotide exchange factor 3 (Homo sapiens) (UniProt O95398). The test can be described thus: Confirmatory qHTS for antagonist of cAMP-regulated guanine nucleotide exchange factor 3 (EPAC1) (AID 1645880).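 Also: plate controls were DMSO only for no effect and full effect of the ATA control for full effect; nearly all actives have a fitted effect of over 55% in size.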 The essentials:
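Nucleotide exchange uses 100 nM EPAC1, 250 nM RAP1B-BODIPY-GDP and 50 uM GDP, with compounds in a concentration-titration series. After 5 min at room temperature, fluorescence (480 nm ex/540 nm em) is read every 5 min for 30 min. Data are normalized to control ATA and DMSO.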

Test [10] shares this target. The test can be described thus: Confirmatory qHTS for agonist of cAMP-regulated guanine nucleotide exchange factor 3 (EPAC1) (AID 1645881).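 Also: EPAC1 catalysed release of BODIPY-GDP from Rap1B seen as fluorescence loss; 100% = effect of cAMP agonist control; nearly all actives have a fitted effect of over 75% in size.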
Test [11] addresses Rap guanine nucleotide exchange factor 4 (Homo sapiens) (UniProt Q8WZA2). The test can be described thus: Confirmatory qHTS for antagonist of cAMP-regulated guanine nucleotide exchange factor 4 (EPAC2) (AID 1645885). Also: % is scaled to controls: 0 for no effect and ±100 for the full control effect; nearly all actives have a fitted effect of over 25% in size.
The target of test [12] is Cytochrome P450 3A4 (Homo sapiens) (UniProt P08684). The test can be described thus: Cytochrome P450 family 3 subfamily A member 4 (CYP3A4) small molecule antagonists: luciferase qHTS assay (AID 1645841; active = well fitted curve in the direction sought with a large enough effect in the repeat runs; an effect the other way counts as inactive or inconclusive; also: nearly all actives have a fitted effect of over 45% in size). In a few lines: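 P450-Glo CYP3A4 enzyme with proluciferin substrate preincubated 10 min with compound at room temperature, then NADPH regeneration 1 h. Luciferin detection reagent added for 20 min; luminescence recorded. Ketoconazole positive control.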
Sequence of Cytochrome P450 3A4 (Homo sapiens) (P08684 whole entry, looked up): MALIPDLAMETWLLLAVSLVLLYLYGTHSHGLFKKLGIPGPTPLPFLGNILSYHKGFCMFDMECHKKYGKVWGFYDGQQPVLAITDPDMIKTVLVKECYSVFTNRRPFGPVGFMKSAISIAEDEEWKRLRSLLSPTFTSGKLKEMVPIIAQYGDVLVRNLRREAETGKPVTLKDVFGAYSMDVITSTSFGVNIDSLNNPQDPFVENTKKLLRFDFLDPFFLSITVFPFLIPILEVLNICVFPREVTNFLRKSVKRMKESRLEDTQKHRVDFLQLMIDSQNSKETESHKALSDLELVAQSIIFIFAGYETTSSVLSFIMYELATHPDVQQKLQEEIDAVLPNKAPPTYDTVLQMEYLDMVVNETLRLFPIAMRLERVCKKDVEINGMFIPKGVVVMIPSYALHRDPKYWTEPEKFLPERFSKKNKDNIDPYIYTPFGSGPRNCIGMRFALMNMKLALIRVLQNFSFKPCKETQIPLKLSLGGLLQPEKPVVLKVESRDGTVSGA

Sequence of Cytochrome P450 2C9 (Homo sapiens) (P11712 whole entry, looked up): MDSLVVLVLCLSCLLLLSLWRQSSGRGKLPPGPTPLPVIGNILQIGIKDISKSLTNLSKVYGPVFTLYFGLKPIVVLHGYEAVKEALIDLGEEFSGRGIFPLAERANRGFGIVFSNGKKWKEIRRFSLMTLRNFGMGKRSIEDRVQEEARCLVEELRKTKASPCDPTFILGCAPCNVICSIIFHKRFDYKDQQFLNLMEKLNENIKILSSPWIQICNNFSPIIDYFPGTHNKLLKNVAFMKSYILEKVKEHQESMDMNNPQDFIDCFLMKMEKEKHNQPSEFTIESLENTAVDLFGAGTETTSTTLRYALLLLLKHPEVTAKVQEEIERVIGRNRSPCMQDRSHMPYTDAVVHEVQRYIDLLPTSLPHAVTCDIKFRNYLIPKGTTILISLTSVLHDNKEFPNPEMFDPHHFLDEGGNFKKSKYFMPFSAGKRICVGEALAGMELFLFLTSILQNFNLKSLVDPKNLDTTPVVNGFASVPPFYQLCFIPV
Sequence of Rap guanine nucleotide exchange factor 3 (Homo sapiens) (O95398 whole entry, looked up): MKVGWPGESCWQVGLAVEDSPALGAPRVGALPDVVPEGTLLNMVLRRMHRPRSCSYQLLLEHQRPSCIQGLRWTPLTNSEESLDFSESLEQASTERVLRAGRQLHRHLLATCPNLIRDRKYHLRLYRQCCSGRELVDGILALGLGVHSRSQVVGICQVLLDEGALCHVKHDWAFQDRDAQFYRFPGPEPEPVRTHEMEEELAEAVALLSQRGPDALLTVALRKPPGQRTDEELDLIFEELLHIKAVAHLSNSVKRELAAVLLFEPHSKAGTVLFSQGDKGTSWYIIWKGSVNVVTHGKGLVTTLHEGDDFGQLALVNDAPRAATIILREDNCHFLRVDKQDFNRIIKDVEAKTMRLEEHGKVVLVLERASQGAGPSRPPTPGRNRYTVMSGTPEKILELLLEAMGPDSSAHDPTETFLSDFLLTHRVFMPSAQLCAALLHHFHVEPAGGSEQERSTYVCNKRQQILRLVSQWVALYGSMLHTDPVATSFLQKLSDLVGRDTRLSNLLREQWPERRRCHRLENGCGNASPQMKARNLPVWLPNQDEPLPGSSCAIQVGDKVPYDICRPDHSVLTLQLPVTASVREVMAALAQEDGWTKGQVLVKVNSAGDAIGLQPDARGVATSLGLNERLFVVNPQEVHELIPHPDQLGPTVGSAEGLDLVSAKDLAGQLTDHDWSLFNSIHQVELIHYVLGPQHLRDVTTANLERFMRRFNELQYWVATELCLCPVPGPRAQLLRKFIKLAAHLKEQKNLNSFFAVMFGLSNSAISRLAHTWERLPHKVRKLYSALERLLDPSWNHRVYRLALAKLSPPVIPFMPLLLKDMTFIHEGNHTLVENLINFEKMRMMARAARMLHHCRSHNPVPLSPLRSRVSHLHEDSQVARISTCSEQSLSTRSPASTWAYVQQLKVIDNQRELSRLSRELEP
Sequence of Rap guanine nucleotide exchange factor 4 (Homo sapiens) (Q8WZA2 whole entry, looked up): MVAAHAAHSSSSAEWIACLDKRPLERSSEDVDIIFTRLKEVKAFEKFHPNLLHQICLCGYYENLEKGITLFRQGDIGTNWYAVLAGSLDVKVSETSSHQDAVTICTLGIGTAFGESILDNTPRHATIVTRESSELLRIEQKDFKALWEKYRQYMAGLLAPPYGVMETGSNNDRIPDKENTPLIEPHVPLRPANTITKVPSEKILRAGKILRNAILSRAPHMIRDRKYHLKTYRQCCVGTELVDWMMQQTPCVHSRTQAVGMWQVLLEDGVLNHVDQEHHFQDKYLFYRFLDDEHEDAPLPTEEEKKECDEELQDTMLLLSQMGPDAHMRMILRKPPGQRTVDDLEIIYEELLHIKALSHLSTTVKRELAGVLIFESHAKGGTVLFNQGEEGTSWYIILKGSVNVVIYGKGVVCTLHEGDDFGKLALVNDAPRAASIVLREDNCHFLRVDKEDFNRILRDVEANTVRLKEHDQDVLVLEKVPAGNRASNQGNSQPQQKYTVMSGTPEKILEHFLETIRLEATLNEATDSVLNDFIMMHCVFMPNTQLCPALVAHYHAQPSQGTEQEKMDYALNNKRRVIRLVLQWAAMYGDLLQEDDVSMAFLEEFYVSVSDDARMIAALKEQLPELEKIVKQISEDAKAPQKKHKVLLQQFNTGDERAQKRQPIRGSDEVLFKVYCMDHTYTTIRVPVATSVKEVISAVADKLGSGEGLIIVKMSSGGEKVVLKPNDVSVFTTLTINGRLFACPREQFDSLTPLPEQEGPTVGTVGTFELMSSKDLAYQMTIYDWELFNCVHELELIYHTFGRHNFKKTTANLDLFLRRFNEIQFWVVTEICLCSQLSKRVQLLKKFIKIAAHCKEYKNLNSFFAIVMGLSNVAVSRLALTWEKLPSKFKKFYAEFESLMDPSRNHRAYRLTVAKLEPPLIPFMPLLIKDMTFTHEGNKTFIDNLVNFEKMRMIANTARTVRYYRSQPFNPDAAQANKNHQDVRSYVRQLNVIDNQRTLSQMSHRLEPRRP

Consider `COC(=O)c1c(Cl)c(Cl)c(C(=O)OC)c(Cl)c1Cl`, for which the Potency entry in [1], in test [3], in test [4], in [5] and in test [6] was “inactive” throughout. For the same compound, in [2], the max response was 10.1%.
With `OCCOCCN1CCN(C(c2ccccc2)c2ccc(Cl)cc2)CC1` (stereo not given), the Potency entry in test [7] was “inactive”.
Turning to `Cc1onc(-c2ccccc2)c1C(=O)Cl`, the Potency result in test [1], in test [3], in test [4] and in [5] was “inactive” each time.
Regarding `Nc1cccc2c(N)cccc12`, the Potency entry in test [1], in [9], in test [10] and in test [11] was “inactive” in each case. The Potency was 18.9 µM (active) in test [5], 24.3 µM (active) in test [6] and 3.86 µM (active) in [8].
Turning to `CCOC(=O)c1ccc(O)c(O)c1`, the max response in [2] is 4.88%. Besides, the Potency entry in test [4] and in test [5] was “inactive” throughout. In addition, the figures for the Potency in test [6] and in [8] were 9.44 µM (active) and 13.3 µM (active), respectively.
For `O=[N+]([O-])c1ccc(O)c2ncccc12`, the Potency is 7.94 µM (active) in test [2]; 1 µM (active) in test [7]; 1.88 µM (active) and 6.61 µM (active) in test [6]; 841 nM (active) and 6.61 µM (active) in [8]. Moreover, the Potency entry in [4] is “inactive”.
With `CN1CCC(N(Cc2cccs2)c2ccccc2)CC1`, the Potency is 31.6 µM (active) in test [1] and 0.49 µM (active) in test [4]. Moreover, in test [5], the Potency entry is “inactive”.
For `CC(C)C[C@@H]1[C@H](c2ccccc2)OC(=O)N1CCCN1CCCCCC1`, the Potency was 31.6 µM (active) in test [1] and 0.776 µM (active) in test [4]. Besides, the max response in [2] is -0.48%. Further, the Potency entry in test [5] was “inactive”.
On to `CC(=O)N(CC(=O)N(C)C)c1ccccc1`, for which the Potency entry in test [7], in [3], in [4], in test [12], in test [5] and in test [6] was “inactive” each time. In [8], the Potency entry was “inactive”.
As to `COc1ccc2c(c1)c(CC(=O)OC/C=C(\C)CC/C=C(\C)CCC=C(C)C)c(C)n2C(=O)c1ccc(Cl)cc1`, the Potency result in test [7] and in test [3] was “inactive” in each case. The Potency in [4] is 12.3 µM (active).
Take `CCOC(=O)OCC/C(SC(=O)OCC)=C(\C)N(C=O)Cc1cnc(C)nc1N`: the Potency result in [7], in test [3] and in [5] was “inactive” each time. Besides, the Potency in test [4] was 2.16 µM (active).
With `CO/N=C(/C(=O)N[C@@H]1C(=O)N2C(C(=O)O)=C(Cn3nnc(C)n3)CS[C@H]12)c1csc(N)n1`, the Potency entry in test [7], in [3], in test [4] and in test [5] was “inactive” in each case.
As to `COc1cc(OC)nc(O[C@H](C(=O)O)C(OC)(c2ccccc2)c2ccccc2)n1`, the Potency entry in test [7], in [3], in [4] and in [5] was “inactive” in each case.
As to `O=C(O)C1CCC1`, the Potency entry in test [7], in test [3], in [4], in [12], in test [6] and in test [8] was “inactive” each time.
Regarding `CCOC(=O)CN1CCCC1=O`, the Potency result in test [7], in test [3], in test [4], in test [12], in test [5] and in test [6] was “inactive” each time. Moreover, in [8], the Potency entry is “inactive”.
Consider `O=C(NN1CCCC1)NS(=O)(=O)c1ccc(Cl)cc1`, for which the Potency result in test [7], in test [3], in test [4], in test [12], in [5] and in test [6] was “inactive” in each case. For the same compound, in test [8], the Potency result is “inactive”.
Turning to `Nc1nc2ccccc2n1Cc1ccc(F)cc1`, the Potency entry in [7], in test [3] and in [5] was “inactive” each time. In addition, in test [4], the Potency is 0.0977 µM (active).
With `O=C(CCCCCCCCC#CI)Oc1ccccc1`, the Potency entry in [7] and in test [3] was “inactive” throughout. Further, the Potency in test [4] is 5.42 µM (active); in test [5], 16.2 µM (active).
With `CC(Oc1c(Cl)cccc1Cl)C1=NCCN1` (stereo not given), the Potency entry in test [7] and in test [3] was “inactive” throughout. The Potency in test [4] is 8.71 µM (active).
As to `CCCC(=O)O[C@]1(C(=O)COC(=O)CC)CC[C@H]2[C@@H]3CCC4=CC(=O)CC[C@]4(C)[C@H]3[C@@H](O)C[C@@]21C`, the Potency entry in test [7], in test [3], in [4], in [12], in [5] and in [6] was “inactive” each time.
On to `COc1ccc([C@@H]2Sc3ccccc3NC(=O)[C@@H]2O)cc1`, for which the Potency result in test [7] and in [3] was “inactive” each time. Also, the Potency in test [4] is 13.8 µM (active).
On to `CCCc1ncc(C(=O)O)s1`, for which the Potency result in [7], in test [3], in test [4], in [5], in [6] and in [8] was “inactive” each time.
As to `CCCCCC1Nc2cc(C(F)(F)F)c(S(N)(=O)=O)cc2S(=O)(=O)N1` (stereo not given), the Potency result in [7], in [3], in [12], in [6] and in test [8] was “inactive” in each case. Moreover, the values for the Potency in test [4] and in test [5] were 3.89 µM (active) and 1.95 µM (active), respectively.
Consider `Nc1ncnc2nc[nH]c12`, for which the Potency entry in [7], in [3], in [4], in test [12], in test [5] and in test [6] was “inactive” throughout. Further, the Potency result in test [8] was “inactive”.
`CC(C(=O)O)c1ccc(/C=C2\CCCCC2=O)cc1` (stereo not given): the Potency result in [7], in test [3], in test [4], in test [5] and in test [6] was “inactive” in each case.
As to `CC(=O)OCC(=O)Nc1cc(C#N)cc(NC(=O)COC(C)=O)c1Cl`, the Potency entry in test [7], in test [3], in test [4], in [12], in [5] and in test [6] was “inactive” in each case. Further, the Potency entry in test [8] is “inactive”.
Turning to `CO[C@@H]1[C@@H](O[C@@H]2O[C@H](C)[C@@H](O[C@H]3C[C@@](C)(O)[C@@H](O)[C@H](C)O3)[C@H](N(C)C)[C@H]2O)[C@@H](CC=O)C[C@@H](C)[C@@H](O[C@@H]2CC[C@H](N(C)C)[C@@H](C)O2)/C=C/C=C/C[C@@H](C)OC(=O)C[C@H]1OC(C)=O`, the Potency entry in test [7], in test [3], in test [4] and in test [5] was “inactive” in each case.
As for `CO[C@]1(NC(=O)CSC(F)F)C(=O)N2C(C(=O)O)=C(CSc3nnnn3CCO)CO[C@H]21`, the Potency result in test [7], in test [3] and in test [4] was “inactive” each time.
Take `COc1ccc2nc(SCc3ncc(C)c(OC)c3C)[nH]c2c1`: the Potency result in test [7], in test [3] and in test [5] was “inactive” in each case. In test [4], the Potency was 12.3 µM (active).
